Test results from PMC7862700, “An all-to-all approach to the identification of sequence-specific readers for epigenetic DNA modifications on cytosine”.

Columns and labels:
Experiment in all cases: DAPPL (digital affinity profiling via proximity ligation, sequencing); 10 mM Tris-HCl pH 7.5, 50 mM NaCl, 1 mM DTT, 4% glycerol, room temperature, 30 min; GST-TFs on glutathione beads, 16-mer random dsDNA library, 0.1% formaldehyde crosslink after washing; high values mean tight binding
FLI1 = target: T1, FLI1 (Homo sapiens, UniProt Q01543 1-452); conditions: protein: recombinant; tags: N-terminal GST; dsDNA, one strand shown
T1 sequence: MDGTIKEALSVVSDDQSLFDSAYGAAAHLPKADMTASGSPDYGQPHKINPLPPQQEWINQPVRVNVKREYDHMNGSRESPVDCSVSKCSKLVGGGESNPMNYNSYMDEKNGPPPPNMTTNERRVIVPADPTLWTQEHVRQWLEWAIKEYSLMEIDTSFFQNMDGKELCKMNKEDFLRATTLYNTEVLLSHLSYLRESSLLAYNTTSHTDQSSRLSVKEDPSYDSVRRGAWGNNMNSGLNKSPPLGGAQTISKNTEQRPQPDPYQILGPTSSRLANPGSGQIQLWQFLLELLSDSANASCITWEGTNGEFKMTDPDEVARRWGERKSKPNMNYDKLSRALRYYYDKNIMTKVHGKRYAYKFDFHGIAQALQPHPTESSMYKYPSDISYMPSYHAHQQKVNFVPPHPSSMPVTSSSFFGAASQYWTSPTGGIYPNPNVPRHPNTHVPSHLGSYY
Method in brief: (§1)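 Yeast served to express human transcription factors as GST fusions, which were then captured on glutathione beads and labelled with DNA barcodes. Pooled with a tag-only sample, they were incubated with 200 nmole of a 16-mer random double-stranded DNA library for 30 min at room temperature in Tris/NaCl/DTT/glycerol buffer, washed, crosslinked with 0.1% formaldehyde, ligated by proximity, amplified by PCR and sequenced. Dividing each hexamer's read frequency for a factor by its frequency for the tag-only sample gives the binding signal.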

ELK1 = target: T2, ELK1 (Homo sapiens, UniProt P19419 1-428); conditions: protein: recombinant; tags: N-terminal GST; dsDNA, one strand shown
T2 sequence: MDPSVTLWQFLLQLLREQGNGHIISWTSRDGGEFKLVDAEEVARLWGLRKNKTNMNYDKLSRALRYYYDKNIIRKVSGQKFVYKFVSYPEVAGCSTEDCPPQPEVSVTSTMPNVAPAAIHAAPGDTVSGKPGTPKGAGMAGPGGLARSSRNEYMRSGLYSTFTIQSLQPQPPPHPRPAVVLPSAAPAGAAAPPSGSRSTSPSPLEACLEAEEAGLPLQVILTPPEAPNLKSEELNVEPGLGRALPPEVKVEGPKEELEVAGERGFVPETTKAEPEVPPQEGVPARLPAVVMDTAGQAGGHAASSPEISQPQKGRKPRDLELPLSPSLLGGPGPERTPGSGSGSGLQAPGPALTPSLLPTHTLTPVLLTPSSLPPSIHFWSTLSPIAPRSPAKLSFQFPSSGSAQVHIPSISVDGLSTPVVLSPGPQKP
Method in brief: as §1

GABPA = target: T3, GABPA (Homo sapiens, UniProt Q06546 1-454); conditions: protein: recombinant; tags: N-terminal GST; dsDNA, one strand shown
T3 sequence: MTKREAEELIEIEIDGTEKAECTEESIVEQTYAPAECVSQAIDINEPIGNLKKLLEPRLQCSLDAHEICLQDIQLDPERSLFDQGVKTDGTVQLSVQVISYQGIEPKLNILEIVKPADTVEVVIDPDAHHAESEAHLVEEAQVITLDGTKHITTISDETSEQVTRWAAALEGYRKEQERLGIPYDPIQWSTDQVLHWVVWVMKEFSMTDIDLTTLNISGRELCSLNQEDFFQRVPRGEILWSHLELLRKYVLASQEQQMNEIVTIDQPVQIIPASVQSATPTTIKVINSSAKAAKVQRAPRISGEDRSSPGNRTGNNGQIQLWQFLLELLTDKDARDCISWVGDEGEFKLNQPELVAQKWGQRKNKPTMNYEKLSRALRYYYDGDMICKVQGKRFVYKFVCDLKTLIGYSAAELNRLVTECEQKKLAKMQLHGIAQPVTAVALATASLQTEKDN
Method in brief: as §1

ERG = target: T4, ERG (Homo sapiens, UniProt P11308 1-479); conditions: protein: recombinant; tags: N-terminal GST; dsDNA, one strand shown
T4 sequence: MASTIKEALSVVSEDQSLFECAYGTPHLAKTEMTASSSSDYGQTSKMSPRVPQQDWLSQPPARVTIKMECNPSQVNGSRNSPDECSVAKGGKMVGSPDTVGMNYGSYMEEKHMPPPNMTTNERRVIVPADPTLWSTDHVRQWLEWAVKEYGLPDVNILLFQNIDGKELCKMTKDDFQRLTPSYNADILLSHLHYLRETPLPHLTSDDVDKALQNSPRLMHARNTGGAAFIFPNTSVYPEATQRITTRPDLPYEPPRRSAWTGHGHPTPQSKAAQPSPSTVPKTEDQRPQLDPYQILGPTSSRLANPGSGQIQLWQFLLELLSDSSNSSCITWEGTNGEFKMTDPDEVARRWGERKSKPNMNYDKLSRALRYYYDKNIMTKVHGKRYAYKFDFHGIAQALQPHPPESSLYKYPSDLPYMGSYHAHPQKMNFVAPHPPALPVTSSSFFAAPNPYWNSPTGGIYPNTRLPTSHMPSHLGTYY
Method in brief: as §1

ELF1 = ELF1 (Homo sapiens, UniProt P32519 1-619); conditions: protein: recombinant; tags: N-terminal GST; dsDNA, one strand shown
Method in brief: as §1

EHF = target: T5, EHF (Homo sapiens, UniProt Q9NZC4 1-300); conditions: protein: recombinant; tags: N-terminal GST; dsDNA, one strand shown
T5 sequence: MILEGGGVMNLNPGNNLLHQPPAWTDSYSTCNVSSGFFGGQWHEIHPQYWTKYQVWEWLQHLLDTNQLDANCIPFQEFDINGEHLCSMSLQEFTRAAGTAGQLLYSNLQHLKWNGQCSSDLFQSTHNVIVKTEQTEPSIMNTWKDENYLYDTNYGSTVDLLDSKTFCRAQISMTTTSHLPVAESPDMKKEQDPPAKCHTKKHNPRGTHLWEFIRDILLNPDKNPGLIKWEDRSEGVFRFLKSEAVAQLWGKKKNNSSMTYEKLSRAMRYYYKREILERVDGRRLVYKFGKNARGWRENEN
Method in brief: as §1

SPI1 = SPI1 (Homo sapiens, UniProt P17947 1-270); conditions: protein: recombinant; tags: N-terminal GST; dsDNA, one strand shown
Method in brief: as §1

SPIB = SPIB (Homo sapiens, UniProt Q01892 1-262); conditions: protein: recombinant; tags: N-terminal GST; dsDNA, one strand shown
Method in brief: as §1

ELK3 = target: T6, ELK3 (Homo sapiens, UniProt P41970 1-407); conditions: protein: recombinant; tags: N-terminal GST; dsDNA, one strand shown
T6 sequence: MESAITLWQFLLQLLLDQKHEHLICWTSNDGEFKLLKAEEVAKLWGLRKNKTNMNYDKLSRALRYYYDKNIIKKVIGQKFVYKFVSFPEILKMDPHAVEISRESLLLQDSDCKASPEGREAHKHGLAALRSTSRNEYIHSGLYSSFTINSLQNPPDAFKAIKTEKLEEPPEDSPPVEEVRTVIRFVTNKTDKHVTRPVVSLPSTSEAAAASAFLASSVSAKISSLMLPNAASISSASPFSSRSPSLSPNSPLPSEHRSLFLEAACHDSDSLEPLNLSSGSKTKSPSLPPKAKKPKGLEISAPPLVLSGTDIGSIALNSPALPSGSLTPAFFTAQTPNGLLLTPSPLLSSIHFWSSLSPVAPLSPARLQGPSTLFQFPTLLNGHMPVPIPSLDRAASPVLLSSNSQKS
Method in brief: as §1

FEV = target: T7, FEV (Homo sapiens, UniProt Q99581 1-238); conditions: protein: recombinant; tags: N-terminal GST; dsDNA, one strand shown
T7 sequence: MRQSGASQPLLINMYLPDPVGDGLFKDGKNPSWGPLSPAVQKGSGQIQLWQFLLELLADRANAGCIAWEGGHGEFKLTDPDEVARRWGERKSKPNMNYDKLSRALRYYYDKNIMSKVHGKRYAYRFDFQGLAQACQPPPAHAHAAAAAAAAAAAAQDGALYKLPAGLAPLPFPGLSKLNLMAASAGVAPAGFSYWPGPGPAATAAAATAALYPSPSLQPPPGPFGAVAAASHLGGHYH
Method in brief: as §1

ETV5 = ETV5 (Homo sapiens, UniProt P41161 1-510); conditions: protein: recombinant; tags: N-terminal GST; dsDNA, one strand shown
Method in brief: as §1

HSF1 = HSF1 (Homo sapiens, UniProt Q00613 1-529); conditions: protein: recombinant; tags: N-terminal GST; chain copies: 3; dsDNA, one strand shown
Method in brief: as §1

SPIC = target: T8, SPIC (Homo sapiens, UniProt Q8N5J4 1-248); conditions: protein: recombinant; tags: N-terminal GST; dsDNA, one strand shown
T8 sequence: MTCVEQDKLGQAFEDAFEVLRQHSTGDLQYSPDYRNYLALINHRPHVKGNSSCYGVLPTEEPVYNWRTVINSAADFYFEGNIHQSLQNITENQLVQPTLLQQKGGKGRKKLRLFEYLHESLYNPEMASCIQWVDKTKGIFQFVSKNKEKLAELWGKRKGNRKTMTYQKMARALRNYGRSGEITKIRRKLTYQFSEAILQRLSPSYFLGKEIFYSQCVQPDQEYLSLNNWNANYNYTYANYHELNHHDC
Method in brief: as §1

ELF4 = ELF4 (Homo sapiens, UniProt Q99607 1-663); conditions: protein: recombinant; tags: N-terminal GST; dsDNA, one strand shown
Method in brief: as §1

ELK4 = target: T9, ELK4 (Homo sapiens, UniProt P28324-2 1-405); conditions: protein: recombinant; tags: N-terminal GST; dsDNA, one strand shown
T9 sequence: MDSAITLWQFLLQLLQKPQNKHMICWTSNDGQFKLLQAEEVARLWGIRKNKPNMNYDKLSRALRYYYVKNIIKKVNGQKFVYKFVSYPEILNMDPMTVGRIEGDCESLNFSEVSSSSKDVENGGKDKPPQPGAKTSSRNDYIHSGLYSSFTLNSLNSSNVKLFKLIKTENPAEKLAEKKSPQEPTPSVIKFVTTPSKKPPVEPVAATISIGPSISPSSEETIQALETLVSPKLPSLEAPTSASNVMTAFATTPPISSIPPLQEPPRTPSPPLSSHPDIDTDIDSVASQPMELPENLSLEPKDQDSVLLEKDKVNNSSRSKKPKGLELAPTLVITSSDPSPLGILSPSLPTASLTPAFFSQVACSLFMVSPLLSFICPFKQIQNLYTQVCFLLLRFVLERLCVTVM
Method in brief: as §1

ETV2 = target: T10, ETV2 (Homo sapiens, UniProt O00321 1-342); conditions: protein: recombinant; tags: N-terminal GST; dsDNA, one strand shown
T10 sequence: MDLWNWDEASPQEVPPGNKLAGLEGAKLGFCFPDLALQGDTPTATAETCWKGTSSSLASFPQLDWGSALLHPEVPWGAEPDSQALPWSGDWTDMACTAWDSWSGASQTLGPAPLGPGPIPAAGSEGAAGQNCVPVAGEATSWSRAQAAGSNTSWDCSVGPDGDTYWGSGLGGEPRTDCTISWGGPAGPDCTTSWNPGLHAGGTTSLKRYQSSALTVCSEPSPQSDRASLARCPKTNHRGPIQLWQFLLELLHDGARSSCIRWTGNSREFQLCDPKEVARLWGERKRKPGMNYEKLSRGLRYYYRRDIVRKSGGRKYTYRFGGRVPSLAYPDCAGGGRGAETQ
Method in brief: as §1

ELF3 = target: T11, ELF3 (Homo sapiens, UniProt P78545 1-371); conditions: protein: recombinant; tags: N-terminal GST; dsDNA, one strand shown
T11 sequence: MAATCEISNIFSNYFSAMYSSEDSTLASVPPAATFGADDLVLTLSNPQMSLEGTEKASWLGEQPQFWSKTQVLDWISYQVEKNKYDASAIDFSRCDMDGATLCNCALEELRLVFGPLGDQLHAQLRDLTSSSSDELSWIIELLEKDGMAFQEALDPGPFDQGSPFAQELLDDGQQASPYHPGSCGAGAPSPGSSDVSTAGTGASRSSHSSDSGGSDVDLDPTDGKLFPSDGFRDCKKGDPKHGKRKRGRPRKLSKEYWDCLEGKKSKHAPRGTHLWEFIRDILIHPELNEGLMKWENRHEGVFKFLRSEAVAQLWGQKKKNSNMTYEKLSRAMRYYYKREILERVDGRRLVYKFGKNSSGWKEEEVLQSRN
Method in brief: as §1

CRX = CRX (Homo sapiens, UniProt O43186 1-299); conditions: protein: recombinant; tags: N-terminal GST; dsDNA, one strand shown
Method in brief: as §1

ETV1 = ETV1 (Homo sapiens, UniProt P50549 1-477); conditions: protein: recombinant; tags: N-terminal GST; dsDNA, one strand shown
Method in brief: as §1

ELF4, sequence (Q99607 whole entry): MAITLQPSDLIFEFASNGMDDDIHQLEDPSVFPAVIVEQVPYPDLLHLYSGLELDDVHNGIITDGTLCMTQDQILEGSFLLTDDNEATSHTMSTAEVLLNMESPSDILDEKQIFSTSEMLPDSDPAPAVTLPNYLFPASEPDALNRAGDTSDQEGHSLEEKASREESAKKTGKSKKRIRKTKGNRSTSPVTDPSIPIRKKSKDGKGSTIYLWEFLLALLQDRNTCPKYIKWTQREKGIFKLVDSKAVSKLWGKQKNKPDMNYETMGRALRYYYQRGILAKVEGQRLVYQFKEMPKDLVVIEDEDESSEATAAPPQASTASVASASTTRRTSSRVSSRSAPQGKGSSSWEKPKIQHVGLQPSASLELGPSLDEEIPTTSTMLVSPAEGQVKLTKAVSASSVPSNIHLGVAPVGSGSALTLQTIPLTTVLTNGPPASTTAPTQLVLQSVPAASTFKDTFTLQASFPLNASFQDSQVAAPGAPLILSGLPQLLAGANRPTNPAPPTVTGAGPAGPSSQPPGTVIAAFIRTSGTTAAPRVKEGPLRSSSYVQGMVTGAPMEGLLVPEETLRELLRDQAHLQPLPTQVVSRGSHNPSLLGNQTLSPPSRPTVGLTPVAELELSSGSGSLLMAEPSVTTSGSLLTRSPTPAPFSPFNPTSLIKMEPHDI
CRX, sequence (O43186 whole entry): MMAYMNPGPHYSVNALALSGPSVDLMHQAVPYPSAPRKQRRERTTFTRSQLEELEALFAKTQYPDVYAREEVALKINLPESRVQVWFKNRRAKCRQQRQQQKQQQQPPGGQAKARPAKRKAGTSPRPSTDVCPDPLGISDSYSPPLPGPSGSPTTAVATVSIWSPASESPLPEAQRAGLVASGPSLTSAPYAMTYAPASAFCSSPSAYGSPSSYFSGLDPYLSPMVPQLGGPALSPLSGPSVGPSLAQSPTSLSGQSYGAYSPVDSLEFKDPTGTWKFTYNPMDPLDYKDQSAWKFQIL
HSF1, sequence (Q00613 whole entry): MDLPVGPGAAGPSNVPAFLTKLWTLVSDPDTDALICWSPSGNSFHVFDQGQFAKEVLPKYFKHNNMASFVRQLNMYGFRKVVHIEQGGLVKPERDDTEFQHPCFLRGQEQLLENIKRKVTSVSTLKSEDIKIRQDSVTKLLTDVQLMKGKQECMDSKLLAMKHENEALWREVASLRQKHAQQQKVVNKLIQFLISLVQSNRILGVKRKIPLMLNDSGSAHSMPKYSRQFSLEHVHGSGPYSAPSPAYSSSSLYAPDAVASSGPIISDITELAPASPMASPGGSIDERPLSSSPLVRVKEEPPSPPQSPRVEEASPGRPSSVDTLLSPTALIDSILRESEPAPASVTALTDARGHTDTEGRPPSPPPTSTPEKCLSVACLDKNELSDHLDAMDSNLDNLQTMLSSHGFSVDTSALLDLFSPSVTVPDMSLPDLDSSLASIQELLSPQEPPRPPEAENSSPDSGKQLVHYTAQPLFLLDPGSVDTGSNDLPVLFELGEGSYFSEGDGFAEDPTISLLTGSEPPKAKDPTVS
SPIB, sequence (Q01892 whole entry): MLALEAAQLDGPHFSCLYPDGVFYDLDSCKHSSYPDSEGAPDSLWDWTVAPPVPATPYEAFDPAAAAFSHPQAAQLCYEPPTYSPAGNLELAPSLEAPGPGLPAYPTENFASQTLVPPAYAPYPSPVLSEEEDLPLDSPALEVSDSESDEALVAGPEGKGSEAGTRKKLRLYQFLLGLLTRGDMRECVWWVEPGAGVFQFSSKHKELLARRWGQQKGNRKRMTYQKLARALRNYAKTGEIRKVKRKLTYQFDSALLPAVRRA
ELF1, sequence (P32519 whole entry): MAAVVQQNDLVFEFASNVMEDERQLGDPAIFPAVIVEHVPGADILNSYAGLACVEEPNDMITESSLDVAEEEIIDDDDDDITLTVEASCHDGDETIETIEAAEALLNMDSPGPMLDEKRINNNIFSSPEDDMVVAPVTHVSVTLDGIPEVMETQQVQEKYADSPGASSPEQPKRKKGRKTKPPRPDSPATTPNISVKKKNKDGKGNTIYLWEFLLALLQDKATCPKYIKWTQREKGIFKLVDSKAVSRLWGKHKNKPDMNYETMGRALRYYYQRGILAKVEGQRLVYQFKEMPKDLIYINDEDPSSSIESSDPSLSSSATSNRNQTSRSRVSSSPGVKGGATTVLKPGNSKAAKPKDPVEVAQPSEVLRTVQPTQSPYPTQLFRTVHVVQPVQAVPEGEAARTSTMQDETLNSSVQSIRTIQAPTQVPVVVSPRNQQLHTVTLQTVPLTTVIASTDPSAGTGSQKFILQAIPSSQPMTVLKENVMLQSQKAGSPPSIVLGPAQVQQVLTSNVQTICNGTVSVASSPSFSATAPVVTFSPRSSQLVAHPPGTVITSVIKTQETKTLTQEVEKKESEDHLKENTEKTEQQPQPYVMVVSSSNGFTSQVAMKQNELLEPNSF
ETV5, sequence (P41161 whole entry): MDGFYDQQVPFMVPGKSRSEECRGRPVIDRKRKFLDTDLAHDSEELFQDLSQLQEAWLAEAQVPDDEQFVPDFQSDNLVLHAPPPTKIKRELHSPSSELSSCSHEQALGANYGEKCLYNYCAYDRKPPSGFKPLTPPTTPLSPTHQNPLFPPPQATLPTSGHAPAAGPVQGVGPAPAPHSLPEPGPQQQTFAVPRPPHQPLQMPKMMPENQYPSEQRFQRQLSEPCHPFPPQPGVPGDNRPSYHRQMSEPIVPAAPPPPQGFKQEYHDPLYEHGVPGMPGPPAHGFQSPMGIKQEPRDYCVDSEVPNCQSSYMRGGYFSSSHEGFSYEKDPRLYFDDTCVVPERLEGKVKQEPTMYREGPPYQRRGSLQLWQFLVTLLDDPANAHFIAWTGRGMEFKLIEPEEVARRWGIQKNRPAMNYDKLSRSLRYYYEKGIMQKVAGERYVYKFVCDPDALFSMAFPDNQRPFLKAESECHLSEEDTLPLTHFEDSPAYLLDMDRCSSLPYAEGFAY
ETV1, sequence (P50549 whole entry): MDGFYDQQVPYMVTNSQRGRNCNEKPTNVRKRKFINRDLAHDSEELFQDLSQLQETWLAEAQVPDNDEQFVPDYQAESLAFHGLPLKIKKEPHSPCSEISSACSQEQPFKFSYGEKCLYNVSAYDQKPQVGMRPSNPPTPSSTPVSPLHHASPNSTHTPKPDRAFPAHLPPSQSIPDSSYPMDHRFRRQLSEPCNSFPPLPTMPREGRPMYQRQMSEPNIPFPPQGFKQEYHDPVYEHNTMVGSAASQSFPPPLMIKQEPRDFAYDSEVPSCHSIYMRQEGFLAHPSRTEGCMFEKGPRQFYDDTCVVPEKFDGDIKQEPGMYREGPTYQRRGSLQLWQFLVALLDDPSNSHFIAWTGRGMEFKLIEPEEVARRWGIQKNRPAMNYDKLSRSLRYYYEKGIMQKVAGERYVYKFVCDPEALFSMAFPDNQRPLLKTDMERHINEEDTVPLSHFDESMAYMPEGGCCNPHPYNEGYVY

TACACC
binding signal (FLI1): 1.16 fold enrichment (6-mer frequency, TF over GST control)
binding signal (ELK1): 1.27 fold enrichment (6-mer frequency, TF over GST control)
binding signal (GABPA): 1.14 fold enrichment (6-mer frequency, TF over GST control)
binding signal (ERG): 1.27 fold enrichment (6-mer frequency, TF over GST control)
binding signal (ELF1): 1.17 fold enrichment (6-mer frequency, TF over GST control)
binding signal (EHF): 1.22 fold enrichment (6-mer frequency, TF over GST control)
binding signal (SPI1): 1.1 fold enrichment (6-mer frequency, TF over GST control)
binding signal (SPIB): 1.11 fold enrichment (6-mer frequency, TF over GST control)
binding signal (ELK3): 1.14 fold enrichment (6-mer frequency, TF over GST control)
binding signal (FEV): 1.2 fold enrichment (6-mer frequency, TF over GST control)
binding signal (ETV5): 1.15 fold enrichment (6-mer frequency, TF over GST control)
binding signal (HSF1): 1.03 fold enrichment (6-mer frequency, TF over GST control)
binding signal (SPIC): 1.3 fold enrichment (6-mer frequency, TF over GST control)
binding signal (ELF4): 1.22 fold enrichment (6-mer frequency, TF over GST control)
binding signal (ELK4): 1.16 fold enrichment (6-mer frequency, TF over GST control)
binding signal (ETV2): 1.19 fold enrichment (6-mer frequency, TF over GST control)
binding signal (ELF3): 1.11 fold enrichment (6-mer frequency, TF over GST control)
binding signal (CRX): 1.06 fold enrichment (6-mer frequency, TF over GST control)
binding signal (ETV1): 1.25 fold enrichment (6-mer frequency, TF over GST control)
